Here are results for 6 compounds from the supplement of paper PMC9262897, “Low-cost anti-mycobacterial drug discovery using engineered E. coli” (Nature Communications, 2022).

± gives the standard deviation of the averaged measurements.

Test in all cases: growth (OD600 after 10 h); higher = more growth (less inhibition)
In test [1] the test system is E. coli TESEC Alr+ wild-type control. Particulars: compound 0.1 mM; raw OD600 reference: median of DMSO wells 0.241, cell-free background 0.041. The procedure:
(§1)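 TESEC Mtb Alr E. coli, or the Alr+ wild-type control, in 384-well plates with Prestwick library compounds at 0.1 mM and 1% DMSO, across arabinose induction levels of 1E3 to 1E7 nM. Growth is read as OD600 after 10 h at 37 °C in triplicate biological replicates.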

Test [2] has as its system E. coli TESEC Mtb Alr. Conditions: compound 0.1 mM. The procedure:
as §1

In a further test the test system is E. coli TESEC Mtb Asd. Particulars: compound 0.1 mM. The protocol:
(§2)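 TESEC E. coli strains in which the native enzyme is deleted and replaced by arabinose-inducible Mtb Asd, DapB, CysH or TrpD, each grown in its selective medium. Strains were screened against the Prestwick library at 0.1 mM and 1% DMSO in 384-well format at low and high arabinose induction. Growth is read as OD600 after 10 h in triplicate.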

The next test has as its system E. coli TESEC Mtb DapB. Particulars: compound 0.1 mM. The procedure: as §2
For test [3], the system named is E. coli TESEC Mtb Alr. Particulars: compound 0.1 mM. The protocol: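 TESEC Mtb Alr E. coli (ΔaraC ΔtolC ΔentC Δalr ΔdadX, arabinose-inducible Mtb Alr) or the Alr+ wild-type control strain, grown in defined M9-fructose medium without D-alanine in 96-well plates with Prestwick library compounds at 0.1 mM and 1% DMSO. Low Alr induction is 0.1 µM arabinose and high induction is 10 mM arabinose.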
The source holds these as a separate data set.

The mark [4] stands for this setting: arabinose 1000 nM, raw OD600 reference: median of DMSO wells 0.294, cell-free background 0.041.
The mark [5] stands for this setting: arabinose 10000 nM, raw OD600 reference: median of DMSO wells 0.264, cell-free background 0.041.
[6] abbreviates: arabinose 100000 nM, raw OD600 reference: median of DMSO wells 0.201, cell-free background 0.041.
The mark [7] stands for this setting: arabinose 1000000 nM, raw OD600 reference: median of DMSO wells 0.193, cell-free background 0.041.
[8] abbreviates: arabinose 10000000 nM, raw OD600 reference: median of DMSO wells 0.146, cell-free background 0.041.
The mark [9] stands for this setting: arabinose induction (level): High, raw OD600 reference: median of DMSO wells 0.331, cell-free background 0.041.
Setting [10] is: arabinose induction (level): Low, raw OD600 reference: median of DMSO wells 0.417, cell-free background 0.041.
The mark [11] stands for this setting: arabinose induction (level): High, raw OD600 reference: median of DMSO wells […], cell-free background 0.041.
Where [12] appears, read: arabinose induction (level): Low, raw OD600 reference: median of DMSO wells 0.227, cell-free background 0.041.
Setting [13] is: arabinose 100 nM, raw OD600 reference: median of DMSO wells 0.413, cell-free background 0.052.
Setting [14] is: arabinose 10000000 nM, raw OD600 reference: median of DMSO wells […], cell-free background 0.052.

For `O=C(NCNC(=O)NC1C(=O)NC(=O)N1CO)NC1C(=O)NC(=O)N1CO` (stereo not given) [Imidurea], the growth turned out to be 0.231 ± 0.0035 in test [1]; 0.2874 ± 0.0013 in the test on E. coli TESEC Mtb Alr [2] (setting [4]); 0.289 ± 0.0059 in the test with E. coli TESEC Mtb Alr [2] (setting [5]); 0.193 ± 0.036 with E. coli TESEC Mtb Alr [2] (setting [6]); 0.231 ± 0.022 in the test with E. coli TESEC Mtb Alr [2] (setting [7]); 0.135 ± 0.0032 with E. coli TESEC Mtb Alr [2] (setting [8]). Moreover, the growth in the test on E. coli TESEC Mtb Asd (setting [9]) came to 0.336 ± 0.057; in the test with E. coli TESEC Mtb Asd (setting [10]) it was 0.358 ± 0.074; in the test on E. coli TESEC Mtb DapB (setting [11]), 0.207 ± 0.024; in the test with E. coli TESEC Mtb DapB (setting [12]), 0.215 ± 0.032; in the test with E. coli TESEC Mtb Alr [3] (setting [13]), 0.44 ± 0.021; with E. coli TESEC Mtb Alr [3] (setting [14]), 0.345 ± 0.012.
Turning to `NCC(CC(=O)O)c1ccc(Cl)cc1` (racemic) [Baclofen (R,S)], the growth worked out at 0.248 ± 0.011 in test [1]; 0.299 ± 0.0066 in the test with E. coli TESEC Mtb Alr [2] (setting [4]); 0.2703 ± 0.0017 in the test with E. coli TESEC Mtb Alr [2] (setting [5]); 0.22 ± 0.029 with E. coli TESEC Mtb Alr [2] (setting [6]); 0.189 ± 0.0083 in the test on E. coli TESEC Mtb Alr [2] (setting [7]); 0.15 ± 0.007 in the test with E. coli TESEC Mtb Alr [2] (setting [8]). Further, the growth in the test with E. coli TESEC Mtb Asd (setting [9]) amounted to 0.392 ± 0.032; in the test with E. coli TESEC Mtb Asd (setting [10]), 0.422 ± 0.029; in the test on E. coli TESEC Mtb DapB (setting [11]), 0.219 ± 0.017; in the test with E. coli TESEC Mtb DapB (setting [12]) it was 0.246 ± 0.04; in the test with E. coli TESEC Mtb Alr [3] (setting [13]), 0.408 ± 0.0092; with E. coli TESEC Mtb Alr [3] (setting [14]), 0.361 ± 0.026.
Consider `Cc1cc(C(C#N)c2ccc(Cl)cc2)c(Cl)cc1NC(=O)c1cc(I)cc(I)c1O` (stereo not given) [Closantel], for which the growth in test [1] turned out to be 0.067 ± 0.0041; in the test with E. coli TESEC Mtb Alr [2] (setting [4]), 0.0633 ± 0.008; in the test on E. coli TESEC Mtb Alr [2] (setting [5]), 0.0425 ± 0.0013; in the test on E. coli TESEC Mtb Alr [2] (setting [6]), 0.0471 ± 0.0022; in the test on E. coli TESEC Mtb Alr [2] (setting [7]), 0.0411 ± 0.00058; in the test with E. coli TESEC Mtb Alr [2] (setting [8]), 0.0539 ± 0.00083. In addition, the growth in the test on E. coli TESEC Mtb Asd (setting [9]) was 0.0773 ± 0.0025; with E. coli TESEC Mtb Asd (setting [10]), 0.0874 ± 0.0013; with E. coli TESEC Mtb DapB (setting [11]), 0.0896 ± 0.013; with E. coli TESEC Mtb DapB (setting [12]) it was 0.0929 ± 0.01; in the test on E. coli TESEC Mtb Alr [3] (setting [13]), 0.137 ± 0.042; in the test with E. coli TESEC Mtb Alr [3] (setting [14]) it was 0.145 ± 0.043.
Turning to `CN[C@@H]1[C@@H](O)[C@@H](O[C@@H]2[C@@H](O)[C@H](O[C@H]3O[C@H](CN)CC[C@H]3N)[C@@H](N)C[C@H]2N)OC[C@]1(C)O.CN[C@@H]1[C@@H](O)[C@@H](O[C@@H]2[C@@H](O)[C@H](O[C@H]3O[C@H]([C@@H](C)N)CC[C@H]3N)[C@@H](N)C[C@H]2N)OC[C@]1(C)O.CN[C@@H]1[C@@H](O)[C@@H](O[C@@H]2[C@@H](O)[C@H](O[C@H]3O[C@H]([C@@H](C)NC)CC[C@H]3N)[C@@H](N)C[C@H]2N)OC[C@]1(C)O` [Gentamicine sulfate], the growth in test [1] came to 0.0458 ± 0.00049; with E. coli TESEC Mtb Alr [2] (setting [4]), 0.04643 ± 0.00025; in the test with E. coli TESEC Mtb Alr [2] (setting [5]), 0.0414 ± 0.00061; with E. coli TESEC Mtb Alr [2] (setting [6]), 0.0505 ± 0.0026; with E. coli TESEC Mtb Alr [2] (setting [7]), 0.0448 ± 0.00064; in the test with E. coli TESEC Mtb Alr [2] (setting [8]), 0.075 ± 0.001. Further, the growth in the test with E. coli TESEC Mtb Asd (setting [9]) was found to be 0.134 ± 0.021; in the test on E. coli TESEC Mtb Asd (setting [10]), 0.0693 ± 0.0051; in the test on E. coli TESEC Mtb DapB (setting [11]), 0.21 ± 0.067; in the test on E. coli TESEC Mtb DapB (setting [12]) it was 0.112 ± 0.0046; with E. coli TESEC Mtb Alr [3] (setting [13]), 0.191 ± 0.13; in the test on E. coli TESEC Mtb Alr [3] (setting [14]) it was 0.0981 ± 0.037.
For `C[C@H](N)[C@H](O)c1ccc(O)c(O)c1` [Levonordefrin], the growth came out at 0.1755 ± 0.00087 in test [1]; 0.276 ± 0.013 in the test with E. coli TESEC Mtb Alr [2] (setting [4]); 0.26 ± 0.0038 in the test on E. coli TESEC Mtb Alr [2] (setting [5]); 0.206 ± 0.0036 in the test with E. coli TESEC Mtb Alr [2] (setting [6]); 0.118 ± 0.0043 in the test on E. coli TESEC Mtb Alr [2] (setting [7]); 0.131 ± 0.0047 in the test with E. coli TESEC Mtb Alr [2] (setting [8]). Besides, the growth was 0.194 ± 0.014 with E. coli TESEC Mtb Asd (setting [9]); 0.357 ± 0.0047 in the test on E. coli TESEC Mtb Asd (setting [10]); 0.167 ± 0.003 with E. coli TESEC Mtb DapB (setting [11]); 0.176 ± 0.043 in the test with E. coli TESEC Mtb DapB (setting [12]); 0.398 ± 0.024 with E. coli TESEC Mtb Alr [3] (setting [13]); 0.371 ± 0.017 with E. coli TESEC Mtb Alr [3] (setting [14]).
For `C[CH2][Hg][S]c1ccccc1C(=O)[O-].[Na+]` [Thimerosal], the growth in test [1] turned out to be 0.0433 ± 0.0046; in the test on E. coli TESEC Mtb Alr [2] (setting [4]), 0.162 ± 0.018; in the test with E. coli TESEC Mtb Alr [2] (setting [5]), 0.117 ± 0.01; in the test with E. coli TESEC Mtb Alr [2] (setting [6]) it was 0.0992 ± 0.0084; in the test with E. coli TESEC Mtb Alr [2] (setting [7]), 0.04637 ± 0.00025; with E. coli TESEC Mtb Alr [2] (setting [8]) it was 0.0615 ± 0.0003. Also, the growth amounted to 0.0491 ± 0.0015 in the test with E. coli TESEC Mtb Asd (setting [9]), 0.0488 ± 0.0015 in the test on E. coli TESEC Mtb Asd (setting [10]), 0.355 ± 0.036 in the test on E. coli TESEC Mtb Alr [3] (setting [13]) and 0.0589 ± 0.0027 in the test with E. coli TESEC Mtb Alr [3] (setting [14]).
